Measured values taken from PubChem BioAssay (NCATS).
A number with no mark means an inactive call. For part of these data: Measured potencies and affinities stand elsewhere. The source made the active and inactive calls. No rule for the calls is given here.

Columns and labels:
[1] = Ebola virus entry assay, green fluorescence channel
[2] = Ebola virus entry assay, blue channel fluorescence
[3] = Ebola virus entry assay, ratio channel
[4] = Ebola virus entry assay, reporter ratio channel; Channel type: primary
For efficacy in this document: 0% is about no effect.

Structure (SMILES)	efficacy [1]	AC50 [2]	AC50 [3]	AC50 [4]	outcome [3]	outcome [2]	outcome [4]
CN(C)C(=S)SC(=S)N(C)C	-50.4%	5.62 µM (active)	5.01 µM (active)	5.01 µM (active)	–	–	–
C#CCN(C)CCCOc1ccc(Cl)cc1Cl	-19.7%	39.8 µM (active)	–	39.8 µM (active)	inactive	–	–
CN(C)c1ccc(C(=C2C=CC(=[N+](C)C)C=C2)c2ccccc2)cc1	-236%	0.891 µM (active)	0.708 µM (active)	0.708 µM (active)	–	–	–
c1ccc2nc(N3CCNCC3)ccc2c1	106%	39.8 µM (active)	35.5 µM (active)	35.5 µM (active)	–	–	–
CCCCOc1ccc(OCCCN2CCOCC2)cc1	94.1%	25.1 µM (active)	22.4 µM (active)	22.4 µM (active)	–	–	–
COC(=O)C1=C(C)NC(C)=C(C(=O)OC(C)(C)CN(C)CCC(c2ccccc2)c2ccccc2)C1c1cccc([N+](=O)[O-])c1 (stereo unspecified)	39.5%	14.1 µM (active)	12.6 µM (active)	12.6 µM (active)	–	–	–
C/C(=C(/OCCOc1ccc(Cl)cc1)c1ccc(Cl)cc1Cl)n1ccnc1	81.6%	39.8 µM (active)	–	39.8 µM (active)	inactive	–	–
COc1cc(C[C@@H](C)N)c(OC)cc1C	32.9%	35.5 µM (active)	–	35.5 µM (active)	inactive	–	–
COC(=O)[C@H]1[C@H]2C[C@@H]3c4[nH]c5cc(OC)ccc5c4CCN3C[C@H]2C[C@@H](OC(=O)COc2ccc(OC)cc2)[C@@H]1OC	21%	22.4 µM (active)	25.1 µM (active)	25.1 µM (active)	–	–	–
CCCCCCCCCCCCCCCC[N+](C)(C)Cc1ccccc1	-178%	31.6 µM (active)	22.4 µM (active)	22.4 µM (active)	–	–	–
CN(C)CCOC1=Cc2ccccc2Sc2ccc(Cl)cc21	46.9%	15.8 µM (active)	12.6 µM (active)	12.6 µM (active)	–	–	–
CC(C(O)c1ccc(O)cc1)N1CCC(Cc2ccccc2)CC1 (stereo unspecified)	92.8%	17.8 µM (active)	28.2 µM (active)	28.2 µM (active)	–	–	–
CN1CCN(C2Cc3ccccc3Sc3ccc(Cl)cc32)CC1 (stereo unspecified)	95.7%	5.01 µM (active)	5.01 µM (active)	5.01 µM (active)	–	–	–
COc1cc2c(cc1OC)-c1cc(=Nc3c(C)cc(C)cc3C)n(C)c(=O)n1CC2	20.5%	15.8 µM (active)	15.8 µM (active)	15.8 µM (active)	–	–	–
CN(C)CCCOC1(Cc2ccccc2)CCCCCC1	64.1%	17.8 µM (active)	14.1 µM (active)	14.1 µM (active)	–	–	–
CC1=C(C(=O)OC(C)C)C(c2cccc([N+](=O)[O-])c2)C(C(=O)OC2CN(C(c3ccccc3)c3ccccc3)C2)=C(N)N1 (stereo unspecified)	-152%	39.8 µM (active)	28.2 µM (active)	28.2 µM (active)	–	–	–
NCCNc1cccc2ccccc12	85.8%	39.8 µM (active)	25.1 µM (active)	25.1 µM (active)	–	–	–
OC(CCN1CCCCC1)(c1ccccc1)c1ccccc1	36.7%	31.6 µM (active)	28.2 µM (active)	28.2 µM (active)	–	–	–
CN1CCC(=C2c3ccccc3CCc3sccc32)CC1	69.4%	8.91 µM (active)	8.91 µM (active)	8.91 µM (active)	–	–	–
CC1=C(CC(=O)O)c2cc(F)ccc2/C1=C\c1ccc(S(C)=O)cc1 (stereo unspecified)	55.9%	–	–	–	inactive	inactive	inactive
COC(=O)C1=C(C)NC(C)=C(C(=O)OCCCN2CCC(c3ccccc3)(c3ccccc3)CC2)C1c1cccc([N+](=O)[O-])c1 (stereo unspecified)	-179%	2.82 µM (active)	2.51 µM (active)	2.51 µM (active)	–	–	–
CC(C)N=C(N)/N=C(\N)Nc1ccc(Cl)cc1	78.8%	39.8 µM (active)	–	39.8 µM (active)	inactive	–	–
CCOC(=O)C1=C(C)NC(C)=C(C(=O)OCC)C1c1ccccc1/C=C/C(=O)OC(C)(C)C	50%	–	–	–	inactive	inactive	inactive
N[C@H](C(=O)O)[C@@H](O)c1ccc(O)c(O)c1	53.3%	22.4 µM (active)	20 µM (active)	20 µM (active)	–	–	–
COc1ccc(/C=C/C(=O)c2ccc(OC)cc2OC)cc1	38.6%	39.8 µM (active)	–	39.8 µM (active)	inactive	–	–
CN1[C@@H]2CC[C@H]1CC(OC(=O)c1cc(Cl)cc(Cl)c1)C2 (stereo partly specified)	82.4%	25.1 µM (active)	28.2 µM (active)	28.2 µM (active)	–	–	–
NC(=O)C1(N2CCCCC2)CCN(CCCN2c3ccccc3CCc3ccc(Cl)cc32)CC1	-222%	3.98 µM (active)	3.55 µM (active)	3.55 µM (active)	–	–	–

Structure (SMILES)	efficacy [1]	AC50 [2]	AC50 [3]	AC50 [4]	outcome [3]	outcome [2]	outcome [4]
C[C@H](N)[C@H](O)c1ccc(O)c(O)c1	56.6%	5.62 µM (active)	4.47 µM (active)	4.47 µM (active)	–	–	–
CN(CCCN1c2ccccc2CCc2ccccc21)CC(=O)c1ccc(Cl)cc1	78.9%	22.4 µM (active)	25.1 µM (active)	25.1 µM (active)	–	–	–
O=C(CCCN1CC=C(n2c(=O)[nH]c3ccccc32)CC1)c1ccc(F)cc1	51%	17.8 µM (active)	17.8 µM (active)	17.8 µM (active)	–	–	–
CCC1(c2cccc(O)c2)CCCCN(C)C1 (stereo unspecified)	34.9%	20 µM (active)	–	39.8 µM (active)	inactive	–	–
COc1cccc(N(C)C(=S)Oc2ccc3c(c2)CCCC3)n1	84.1%	17.8 µM (active)	28.2 µM (active)	28.2 µM (active)	–	–	–
C#C[C@]1(O)CC[C@H]2[C@@H]3CCC4=CC(=O)CCC4=C3C=C[C@@]21CC	138%	20 µM (active)	15.8 µM (active)	15.8 µM (active)	–	–	–
CCN(CC)CCNc1ccc(CO)c2sc3ccccc3c(=O)c12	47.9%	17.8 µM (active)	14.1 µM (active)	14.1 µM (active)	–	–	–
Cc1cc(O)c(C(C)C)cc1Cl	-25.5%	35.5 µM (active)	–	–	inactive	–	inactive
C=CCc1ccccc1OCC(O)CNC(C)C (stereo unspecified)	42.4%	28.2 µM (active)	25.1 µM (active)	25.1 µM (active)	–	–	–
O=C1NC2CCCCN2C12CCN(CCCN1c3ccccc3CCc3ccc(Cl)cc31)CC2 (stereo unspecified)	-203%	4.47 µM (active)	3.16 µM (active)	3.16 µM (active)	–	–	–
CN(C)CCN(Cc1ccc(Cl)cc1)c1ccccn1	58.3%	17.8 µM (active)	14.1 µM (active)	14.1 µM (active)	–	–	–
c1ccc2c(c1)Sc1ccccc1N2CC1CN2CCC1CC2 (stereo unspecified)	-241%	5.01 µM (active)	3.98 µM (active)	3.98 µM (active)	–	–	–
CC(Cc1ccccc1)NCc1ccccc1Cl (stereo unspecified)	-110%	14.1 µM (active)	14.1 µM (active)	14.1 µM (active)	–	–	–
OC(c1ccccc1)(c1ccccc1)C1CCNCC1	37.5%	20 µM (active)	15.8 µM (active)	15.8 µM (active)	–	–	–
[O-][n+]1ccccc1SSc1cccc[n+]1[O-]	40.7%	1.26 µM (active)	1.26 µM (active)	1.26 µM (active)	–	–	–
Cc1nnc2n1-c1sc(CCc3ccc(CC(C)C)cc3)cc1C(c1ccccc1Cl)=NC2C (stereo unspecified)	144%	39.8 µM (active)	31.6 µM (active)	31.6 µM (active)	–	–	–
CN(C)CC/C=C1\c2ccccc2Sc2ccc(Cl)cc21	-98.3%	3.16 µM (active)	3.16 µM (active)	3.16 µM (active)	–	–	–
CCCCN(CCCC)CCC(O)c1cc2c(Cl)cc(Cl)cc2c2cc(C(F)(F)F)ccc12 (stereo unspecified)	131%	7.94 µM (active)	4.47 µM (active)	4.47 µM (active)	–	–	–
COc1ccc(-c2cc(C(F)F)nn2-c2ccc(S(N)(=O)=O)cc2)cc1F	77%	25.1 µM (active)	14.1 µM (active)	14.1 µM (active)	–	–	–
CC(N)C(=O)OC(C)(C)Cc1ccc(Cl)cc1 (stereo unspecified)	77%	15.8 µM (active)	14.1 µM (active)	14.1 µM (active)	–	–	–
OCc1cc(C(O)CNCCCCCCOCCCCc2ccccc2)ccc1O (stereo unspecified)	98.5%	7.94 µM (active)	7.08 µM (active)	7.08 µM (active)	–	–	–
CCOC(=O)N1CCC(Nc2ccc(Cl)cc2N)CC1	119%	39.8 µM (active)	–	39.8 µM (active)	inactive	–	–
CC(=O)OC1(c2ccccc2)CCN(CCc2ccccc2)CC1	56.2%	31.6 µM (active)	31.6 µM (active)	31.6 µM (active)	–	–	–
CCN(CCCCOC(=O)c1ccc(OC)c(OC)c1)C(C)Cc1ccc(OC)cc1 (stereo unspecified)	112%	20 µM (active)	15.8 µM (active)	15.8 µM (active)	–	–	–
CCN1CCCC(OC(=O)C(c2ccccc2)c2ccccc2)C1 (stereo unspecified)	26.3%	25.1 µM (active)	20 µM (active)	20 µM (active)	–	–	–
CN1CCC(=C2c3ccccc3CC(=O)c3sccc32)CC1	93.4%	31.6 µM (active)	28.2 µM (active)	28.2 µM (active)	–	–	–
Cc1ccc(C(=O)Oc2ccc(C(O)CNC(C)(C)C)cc2OC(=O)c2ccc(C)cc2)cc1 (stereo unspecified)	67.4%	3.98 µM (active)	3.55 µM (active)	3.55 µM (active)	–	–	–
